Among the data in the supplement of paper PMC7156485 are H1.0 immunofluorescence intensity values, retold here.

SMILES strings stand for the structures. A number with no mark means an inactive call.
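Also: TDF is a line of transformed human dermal fibroblasts of mesenchymal origin.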

This experiment relates to HCC1569. The experiment is described as follows: H1.0 immunofluorescence intensity relative to DMSO (% of DMSO); higher = stronger H1.0 induction, active = 140 or more. Conditions: concentration: 10 µM; 24 h. Put shortly: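 H1.0 nuclear intensity or cell number is expressed as percent of the plate control, with the median of replicates taken. HCC1569 and TDF cells were treated with compounds at 10 µM for 24 h at 37 °C, in triplicate, then fixed and immunostained for H1.0 with DAPI as a nuclear stain. HCC1569 values were smoothed to correct for positional effects.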
Take `COc1ccccc1N1CCNCC1.Cl` [1-(2-Methoxyphenyl)piperazine hydrochloride]: the H1.0 immunofluorescence intensity was 98.8. For `CCN(CC)C(=O)NC1C=C2c3cccc4[nH]cc(c34)CC2N(C)C1` (stereo not drawn) [S-(-)-Lisuride], the H1.0 immunofluorescence intensity is 93.6. As for `C#CC1(O)CCC2C3CCC4=CC(=O)CCC4=C3C=CC21CC` (stereo not drawn) [Gestrinone], the H1.0 immunofluorescence intensity was 112. With `CCc1c(C(=O)OC)ncc2[nH]c3cc(OC)c(OC)cc3c12` [Methyl 6,7-dimethoxy-4-ethyl-beta-carboline-3-carboxylate], the H1.0 immunofluorescence intensity was 130. On to `CC[NH+](CC)CC.Nc1ncnc2c1ncn2C1OC2COP([O-])(=S)OC2C1O` (stereo not drawn) [Rp-cAMPS triethylamine], for which the H1.0 immunofluorescence intensity was 88.3. Regarding `CC(C)Oc1cccnc1N(C)C1CCN(Cc2ccccc2)CC1.O=C(O)C=CC(=O)O`, the H1.0 immunofluorescence intensity was 112. `C=CCN1CCC23c4c5ccc(O)c4OC2C(=O)CCC3(O)C1C5` (stereo not drawn) [Naloxone]: the H1.0 immunofluorescence intensity was 117.

Turning to `CCN1CC2(OC(=O)c3ccccc3NC(C)=O)CCC(OC)C34C1C(CC23)C1(O)CC(OC)C2CC4C1(O)C2OC` (stereo not drawn) [Lappaconitine], the H1.0 immunofluorescence intensity was 94.3. With `COC1=CC2C3Cc4ccc(OC)c(O)c4C2(CCN3C)CC1=O` (stereo not drawn) [Sinomenine], the H1.0 immunofluorescence intensity was 83.8. The figure for `CC1=C2C(=O)C3C(CC=C4CC(O)CCC43C)C2CCC12OC1CC(C)CNC1C2C` (stereo not drawn) [Jervine] is 92; for `Cn1ncnc1COc1nn2c(-c3c(F)cccc3F)nnc2cc1C1CCC1` it is 99.6; for `CC1CCC2(NC1)OC1CC3C4CC=C5CC(O)CCC5(C)C4CCC3(C)C1C2C` (stereo not drawn) [Solasodine] it is 89.2. For `C[C@]12CC[C@@H](O)C[C@@H]1CC[C@@H]1[C@@H]2CC[C@]2(C)[C@@H](O)CC[C@@H]12` [5alpha-Androstane-3alpha,17beta-diol], the H1.0 immunofluorescence intensity is 88.8.
